Here are results for 36 molecules from PubChem BioAssay.

For this experiment, the system named is PRMT1 (protein arginine N-methyltransferase 1). Nature of the experiment: small molecules binding arginine methyltransferase PRMT1 – biochemical, small-molecule microarray, 635 nm fluorescence, primary screen (AID 1088).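 Also: binding of Prmt1 protein to compounds spotted on small-molecule microarray slides.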 As to conditions: higher = more signal.
`O=C1C=C[C@@H](O)[C@@H]2[C@@H]3C(=O)N(C4CCCCC4)C(=O)[C@@H]3CC[C@@H]12`: the composite z-score is 0.299. On to `C[C@@H]1CC[C@H]2C(=O)OC(Cc3ccccc3)CN2[C@H]1c1ccc(Br)cc1` (stereo partly specified), for which the composite z-score amounted to 1.28. For the molecule `O=C1[C@H]2[C@H]3[C@H](O)[C@H](O)CC(=NO[C@@H]4O[C@H](CO)[C@@H](O)[C@H](O)[C@H]4O)[C@H]3CC[C@H]2C(=O)N1c1ccc(F)cc1F`, the composite z-score amounted to 1.08. As for `COc1ccc(COC(=O)NN=C2C[C@@H](O)[C@@H](O)[C@@H]3[C@@H]4C(=O)N([C@@H](C)c5ccccc5)C(=O)[C@@H]4CC[C@H]23)cc1`, the composite z-score was -0.517. Molecule `CC(=O)OC[C@H]1O[C@H](CC=NO[C@H](C)c2cn([C@@H]3COC[C@H]3O)nn2)C=C[C@@H]1OC(C)=O` gave a composite z-score of 0.611. Turning to `COc1ccc(O[C@H]2C=C[C@@H](c3ccccc3)O[C@@H]2CO)cc1`, the composite z-score came to 0.018.

The molecule `CCOC(=O)[C@H](Cc1ccccc1)NC(=O)CCC1CC(OC(=O)NCCc2ccc(F)cc2)CC2(CCCC(COC(=O)NCCOc3ccccc3)O2)O1` (stereo partly specified) had a composite z-score of 1.53. In turn, `O=C1C[C@@H](O)[C@@H](O)[C@@H]2[C@@H]3C(=O)N(C4CCCCC4)C(=O)[C@@H]3CC[C@@H]12` registered a composite z-score of 0.607. For `CC(CCN1CCCCc2nc(C)c(C)cc21)=NO[C@@H](C)c1cc(-c2c(C)cc(C)cc2C)no1`, the composite z-score came out at 0.0804.

Take `CCOC(=O)[C@H](CC(C)C)NC(=O)CCC1CC(OC(=O)NCc2ccc3c(c2)OCO3)CC2(CCCC(COC(=O)NCCOc3ccccc3)O2)O1` (stereo partly specified): the composite z-score came out at 1.17. Consider `C=CC[C@@H]1C=C[C@H](ON=C(C)CCN2CCCc3nc(C)c(C)cc32)[C@@H](CO)O1`, for which the composite z-score was found to be 1.4.

On to `O=C1CCCC=C1C(O)C1CCCCC1` (stereo unspecified), for which the composite z-score is -0.784. In the case of `CO[C@H]1COC(=O)CC=C[C@H](C)[C@H](OC)COC(=O)[C@@H](C)NC(=O)CC=C[C@@H]1C`, the composite z-score amounted to 1.56. Under `COC(=O)CC=C[C@@H](C)[C@@H](C=NOC[C@@H](C)[C@H](OCc1ccccc1)C(C)C)OC` stands 0.823; under `CC(C)CON=C1C[C@@H](O)[C@@H](O)[C@@H]2[C@@H]3C(=O)N(C(C)(C)C)C(=O)[C@@H]3CC[C@@H]12`, 1.37; under `CC1(C)O[C@H]2OC([C@H](O)CON3C(=O)c4ccccc4C3=O)[C@H](O)[C@H]2O1` (stereo partly specified), 0.318. Molecule `CCOC(=O)CCN1C(=O)[C@H]2[C@H]3[C@H](O)[C@H](O)CC(=NNC(=O)OCC)[C@H]3CC[C@H]2C1=O` had a composite z-score of 0.0158. The molecule `CCN(CC)CC(O)CN1CCCCc2nc(C)c(C)cc21` (stereo unspecified) displayed a composite z-score of 0.357.

In turn, `CC(C)=NO[C@@H](C)c1cn([C@H](CO)Cc2ccccc2)nn1` registered a composite z-score of 0.99. Turning to `O=C(NN=C1C[C@@H](O)[C@@H](O)[C@@H]2[C@@H]3C(=O)N(Cc4ccccc4)C(=O)[C@@H]3CC[C@H]12)OCc1ccccc1`, the composite z-score was -0.38. As for `CCOC(=O)CCN1C(=O)[C@H]2[C@H]3[C@H](O)[C@H](O)CC(=NOCC=C(C)CCC=C(C)C)[C@H]3CC[C@H]2C1=O`, the composite z-score is 0.467.

`CC(=O)OC[C@H]1O[C@@H](ON=C2[C@H]3CCn4c(=O)n(-c5ccccc5)c(=O)n4[C@H]3[C@H](O)[C@@H]3O[C@H]23)[C@H](OC(C)=O)[C@@H](OC(C)=O)[C@@H]1OC(C)=O` displayed a composite z-score of 1.02. Regarding `O=C1CCCC=C1C(O)COCc1ccccc1` (stereo unspecified), the composite z-score was -0.544. As for `C[C@H]1CC[C@@H](C(=O)O)N[C@@H]1c1cccc(N2CCCC2=O)c1`, the composite z-score was -0.344. The molecule `COC(=O)[C@H](C)NC(=O)CCC1CC(OC(=O)NCc2ccc3c(c2)OCO3)CC2(CCCC(COC(=O)NCCCN3CCCC3=O)O2)O1` (stereo partly specified) gave a composite z-score of 1.45.

`CC(C)(C)N1C(=O)[C@H]2[C@@H]3C(=CC[C@H]2C1=O)C(=O)[C@H]1O[C@H]1[C@H]3O` returned a composite z-score of 0.34.

Molecule `CCOC(=O)NN=C1C[C@@H](O)[C@@H](O)[C@@H]2[C@@H]3C(=O)N(C[C@@H]4CCCO4)C(=O)[C@@H]3CC[C@H]12` came in with a composite z-score of 0.611. Molecule `CC(C)=CCCC(C)=CCON=C1C[C@@H](O)[C@@H](O)[C@@H]2[C@@H]3C(=O)N(Cc4ccc5c(c4)OCO5)C(=O)[C@@H]3CC[C@H]12` gave a composite z-score of 1.44. `CC(=O)OC[C@H]1O[C@H](CC=NOC(C)CN2CCCCc3nc(C)c(C)cc32)C=C[C@@H]1OC(C)=O` (stereo partly specified) registered a composite z-score of 1.54. Regarding `CCOC(=O)[C@H](Cc1ccccc1)NC(=O)CCC1CC(OC(=O)NCCc2ccc(F)cc2)CC2(CCCC(COC(=O)NCc3cccc(C(F)(F)F)c3)O2)O1` (stereo partly specified), the composite z-score was determined as 1.45. Consider `O=C1C=C[C@@H](O)[C@@H]2[C@@H]3C(=O)N(Cc4ccc5c(c4)OCO5)C(=O)[C@@H]3CC[C@@H]12`, for which the composite z-score is -0.846. Take `O=C1CCCC=C1C(O)c1ccc([N+](=O)[O-])cc1` (stereo unspecified): the composite z-score stood at 0.0679. Regarding `COC(=O)CC=C[C@@H](C)[C@@H](C=NOC(C)CN1CCCCc2nc(C)c(C)cc21)NS(=O)(=O)c1ccc(C)cc1` (stereo partly specified), the composite z-score worked out at 0.63.

`CC(CCC(=O)OC[C@H]1O[C@H](C#Cc2ccccc2)C=C[C@@H]1Oc1ccc(C)cc1)=NOC(C)CN1CCCc2nc(C)c(C)cc21` (stereo partly specified) registered a composite z-score of 1.33. Molecule `CCN1C(=O)[C@H]2[C@H]3[C@H](O)[C@H](O)CC(=NO[C@H](C)c4cn([C@@H]5COC[C@H]5O)nn4)[C@@H]3CC[C@H]2C1=O` returned a composite z-score of 0.489.

For `COc1ccc(-c2cnnc(CCCn3ccnc3-c3ccccc3)n2)cc1`, the composite z-score was found to be 0.576.
